# Experimental data reported in PubChem BioAssay (NCI).
# Compounds without any hit were thinned out: in the full panel of roughly 83,000, 20% have a hit.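 A percent growth of 40 corresponds to 60% growth inhibition; 0 means no net growth; -100 means all cells died. Active threshold: below 10.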 Calls of active or inactive are those of the source.
# Test system: T-47D breast
# Assay: NCI-60 one-dose screen, 48 h (100 = growth as untreated, 0 = no growth, -100 = all killed)
# Details: 10 µM unless noted
# Description: Growth inhibition of the T-47D human tumor cell line is measured as a screen for anti-cancer activity. Cells are grown in 96 well plates and exposed to the test compound for 48 hours. Compounds are tested at a single concentration, which is 10^-5 M for most compounds. The reported endpoint is percent growth (GI% or GIPRCNT), where numbers from 0 - 100% represent growth inhibition, and numbers from -100% - 0 represent cell death. For example, a value of 40 represents 60% growth inhibition. A value of 0 means no net growth occurred over the course of the experiment. A value of -40 indicates 40% of cells at the beginning of the experiment died by the end of the experiment. A value of -100 means all cells are dead at the end of the experiment.
# NCI-60 Human Tumor Cell Lines Screen was performed using the standard one-dose NCI protocol, which is described in more detail at https://dtp.cancer.gov/discovery_development/nci-60/default.htm.
# Compounds with GIPRCNT values below 10 were considered active. Activity score was based on GIPRCNT using the following formula: […]
# Score is 0 for GIPRCNT values of 100 or above, 50 for GIPRCNT values of 0, and 100 for GIPRCNT values of -100.
row,SMILES,growth
1,COc1cc(C(=O)OCCCCCCCCCCC[P+](c2ccccc2)(c2ccccc2)c2ccccc2)ccc1O,-43.1% (active)
2,O=C(/C=C/CN1CCOCC1)Nc1cc2c(Nc3cccc(Cl)c3F)ncnc2cc1OCCOC(F)F,15.1% (inactive)
3,COc1ccc(C(=O)/C=C/c2ccc(/C=C/c3cc(OC)c(OC)c(OC)c3)cc2)cc1,43.4% (inactive)
4,C=C1C(=O)O[C@H]2[C@H]1CC/C(COC(=O)NCCc1cccc(OC)c1)=C\CC[C@@]1(C)O[C@@H]21,20.4% (inactive)
5,CC(C)C[C@H](NC(=O)Cn1ccc(NCc2ccccc2)cc1=O)B(O)O,-14.6% (active)
6,Cc1cc(Nc2nc(-c3ccc(F)cc3)nc3ccccc23)n[nH]1,29.3% (inactive)
7,NS(=O)(=O)c1ccc(NCC(=O)Nc2ccc(-c3nc4ccccc4s3)cc2)cc1,46.4% (inactive)
8,Clc1nc(Cl)c2ncn(C/C=C/Cn3cnc4c(Cl)nc(Cl)nc43)c2n1,38.2% (inactive)
9,CCC(c1ccc(OC)cc1)C(CC)c1ccc(O)c(CN2CCCC2)c1 (stereo not given),-33% (active)
10,CCn1cc(C(=O)O)c(=O)c2cc(F)c(N3CCN(S(=O)(=O)c4cccc5ccccc45)CC3)cc21,5.29% (active)
11,COc1ccc(Cl)cc1NC(N)=S,96.3% (inactive)
12,COc1cc(C2C=C(C)N=C3SC=CN32)cc(OC)c1OC (stereo not given),98.8% (inactive)
13,COc1ccc(/C=C/c2cc(N3CCOCC3)c3cc(F)c(F)cc3n2)cc1OC,37.9% (inactive)
14,COc1cc(CNC(=O)CCSc2nc3ccccc3c(=O)n2Cc2cc(OC)c(OC)c(OC)c2)cc(OC)c1OC,29.3% (inactive)
15,Nc1ccc(S(=O)(=O)c2ccc(Cl)cc2)cc1,104% (inactive)
16,CCC(=O)Nc1ccccc1C#C/C=C\C#Cc1ccccc1SC,57.2% (inactive)
17,Cc1c(C2=NNC(c3ccc4c(c3)OCO4)C2)[n+]([O-])c2ccccc2[n+]1[O-] (stereo not given),92.3% (inactive)
18,CN(C)c1ccc(C2CC(c3ccccc3)=NN2/C=C2\SC(=O)NC2=O)cc1 (stereo not given),86.7% (inactive)
19,O=S(=O)(NCCCNc1nccc(-c2c(-c3ccc(F)c(O)c3)nc3sccn23)n1)c1ccc(Cl)cc1,66.1% (inactive)
20,CCc1cccc(C)c1NC(=O)c1sc2nc3c(cc2c1N)C(=O)CCC3,24.4% (inactive)

row,SMILES,growth
1,COC12CC(=O)C(C(C)=O)=C(O)C1(C)c1c(O)c(C)c(O)c(C(C)=O)c1O2 (stereo not given),81% (inactive)
2,COc1cc2nc(SCc3cc(OC)c(OC)c(OC)c3)n(Cc3ccccc3)c(=O)c2cc1OC,35.9% (inactive)
3,CSc1ccccc1C#C/C=C\C#Cc1ccccc1N1CCCC1=O,63.2% (inactive)
4,C/C(=N\NC(=O)CC#N)c1cc2cc(Cl)ccc2o1,78.4% (inactive)
5,O=C(C[N+](=O)[O-])c1ccc(Cl)cc1,113% (inactive)
6,COc1cc(OC)cc(-c2n[nH]nc2-c2ccc3c(c2)OCO3)c1,55.4% (inactive)
7,COc1cc2nc(N3CCC[C@@H](NC4=CC(=O)c5ccccc5C4=O)C3)nc(N)c2cc1OC,-40.9% (active)
8,CN1CCN(c2ccc3cc(-c4nc5ccccc5[nH]4)c(=O)oc3c2)CC1,76.9% (inactive)
9,CNC(=O)c1cc(Oc2ccc3c(c2)sc2nc(-c4ccc(Cl)cc4)cn23)ccn1,79% (inactive)
10,CCN(C(=O)c1cc2ccccc2[nH]1)[C@H]1CCC[C@@H](NCc2ccc(OC)cc2)C1,82.7% (inactive)
11,O=C1CCCCN1CCCCC#Cc1ccccc1C#Cc1ccc([N+](=O)[O-])cc1,49.4% (inactive)
12,COc1ccc(-c2nc(-c3nc4ccc(F)cc4[nH]3)cc3c2[nH]c2ccccc23)cc1,40.8% (inactive)
13,O=C1Nc2ccc(Br)cc2C1=N/C=c1\[nH]c(=O)/c(=C/c2ccc(Cl)cc2)s1,80% (inactive)
14,COc1ncc(-c2ccc3ncnc(Nc4cccc(Cl)c4)c3c2)cc1N(S(C)(=O)=O)S(C)(=O)=O,18.5% (inactive)
15,CC(=O)c1cc(C(=O)c2ccc3c(c2)Sc2ccccc2N3)c2cc(C)ccn12,61.7% (inactive)
16,O=C(NCCCN1CCN(CCCNC(=O)C2CCCCC2)CC1)C1CCCCC1,90% (inactive)
17,Cn1c(C(N)=O)cc2c1-c1nc(NC3CCCCC3)ncc1CCC2,105% (inactive)
18,COc1cc(-c2csc(NC(=O)c3cc(C(F)(F)F)cc(C(F)(F)F)c3)n2)cc(OC)c1OC,-15.9% (active)
19,CCSc1nnc(NC(=O)COc2ccc(Cl)cc2C)s1,96% (inactive)
20,COc1ccc(S(=O)(=O)Nc2cc(/C=C\c3cc(OC)c(OC)c(OC)c3)cc(OC)c2OC)cc1OC,43.8% (inactive)
